Results reported in PubChem BioAssay AID1445 (SRMLSC, 2008).
Out of some 220,000 compounds screened, about 910 (0.41%) were called active. For the sample, actives were picked, then their nearest neighbours and some compounds at random. Measured potencies and affinities stand elsewhere. Values without a mark were called inactive.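 The calls were made as follows: active = primary inhibition above the hit cutoff, then over 50% inhibition at one or more dose response concentrations (cut at about 23% in these data, passing the limit was not always enough); inconclusive = conflicting primary data, or primary hits not chosen for dose response; inactive = low primary inhibition, or under 50% at every dose.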

These compounds were tested against Aminopeptidase N (Plasmodium falciparum (isolate 3D7)) (UniProt O96935) (assay: P. falciparum M1AAP inhibitors, biochemical, fluorogenic H-Leu-NHMec substrate, 1536-well (AID 1445;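 also: plate controls were DMSO full reaction for no effect and no enzyme background for full effect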)). Settings: recombinant M1AAP, H-Leu-NHMec fluorogenic kinetic assay; at 30 µM, hits give high values unless noted.
Aminopeptidase N (Plasmodium falciparum (isolate 3D7)), sequence (O96935 whole entry, looked up): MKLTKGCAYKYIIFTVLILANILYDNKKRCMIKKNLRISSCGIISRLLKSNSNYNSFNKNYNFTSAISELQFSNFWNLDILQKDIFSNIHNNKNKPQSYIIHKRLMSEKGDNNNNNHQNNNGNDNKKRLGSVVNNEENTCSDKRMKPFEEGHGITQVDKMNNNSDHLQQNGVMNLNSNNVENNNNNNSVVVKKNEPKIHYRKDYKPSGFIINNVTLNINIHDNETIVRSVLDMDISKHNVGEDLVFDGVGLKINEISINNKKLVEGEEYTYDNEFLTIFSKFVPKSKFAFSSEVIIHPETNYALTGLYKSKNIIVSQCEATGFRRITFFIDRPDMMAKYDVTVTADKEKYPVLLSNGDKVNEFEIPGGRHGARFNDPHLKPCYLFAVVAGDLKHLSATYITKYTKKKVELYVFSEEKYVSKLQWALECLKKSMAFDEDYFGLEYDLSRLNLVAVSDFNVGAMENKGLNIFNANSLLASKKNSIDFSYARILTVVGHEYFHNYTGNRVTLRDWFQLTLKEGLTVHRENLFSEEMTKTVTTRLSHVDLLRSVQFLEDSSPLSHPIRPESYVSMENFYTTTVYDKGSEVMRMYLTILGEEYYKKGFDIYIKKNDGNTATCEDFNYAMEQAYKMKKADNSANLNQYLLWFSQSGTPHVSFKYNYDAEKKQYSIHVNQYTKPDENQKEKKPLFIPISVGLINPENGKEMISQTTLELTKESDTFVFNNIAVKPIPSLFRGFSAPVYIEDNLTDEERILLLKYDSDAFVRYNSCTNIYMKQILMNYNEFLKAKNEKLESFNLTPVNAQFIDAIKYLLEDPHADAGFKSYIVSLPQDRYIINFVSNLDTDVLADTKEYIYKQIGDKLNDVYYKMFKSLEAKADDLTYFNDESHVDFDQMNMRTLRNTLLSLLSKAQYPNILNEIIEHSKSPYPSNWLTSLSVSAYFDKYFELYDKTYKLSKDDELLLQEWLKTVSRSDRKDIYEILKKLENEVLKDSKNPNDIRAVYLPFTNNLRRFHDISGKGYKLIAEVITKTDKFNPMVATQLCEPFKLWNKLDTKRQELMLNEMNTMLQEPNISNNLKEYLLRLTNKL

Row | SMILES | inhibition
1 | Cc1nc2sc(C(c3ccc(C(C)C)cc3)N3CCN(CCO)CC3)c(O)n2n1 (stereo not given) | 1.32%
2 | CCN(CC)CCCNC(=O)c1ccc(N2CCCCC2)c(NS(=O)(=O)c2ccc(C)cc2)c1 | -3.11%
3 | O=C(NCc1ccc(Cl)cc1)C1CCN(S(=O)(=O)c2ccccc2)CC1 | 11.8%
4 | CC(C)(C)C(=O)Nc1ccc(S(=O)(=O)Nc2ccccn2)cc1 | 4.68%
5 | CCOC(=O)C1=C(O)/C(=C/c2ccccn2)SC1=Nc1ccc(Cl)cc1 | -2.13%
6 | O=C(NNS(=O)(=O)c1ccccc1F)c1sccc1-n1cccc1 | 1.58%
7 | O=C(Nc1cnc2sc3c(n2c1=O)CCCC3)c1ccc(F)cc1 | 23.9% (active)
8 | Cc1ccc(O)c(-c2cc(C(=O)Nc3ccc(S(=O)(=O)Nc4nccc(C)n4)cc3)[nH]n2)c1 | 5.6%
9 | Nc1cccc(-c2nc3ccc(N)cc3s2)c1 | 8.49%
10 | O=c1c(-c2c(O)cc(O)c3c(=O)cc(-c4ccc(O)cc4)oc23)c(-c2ccc(O)cc2)oc2cc(O)cc(O)c12 | 12%
11 | O=C(CCCCl)OCc1cn(-c2ccc(Cl)cc2)nn1 | 8.74%
12 | c1ccc2sc(NC3=NCN(CCN4CCOCC4)CN3)nc2c1 | -2.82%
13 | CCOC(=O)N1CCN(C(=O)COc2ccccc2Cl)CC1 | 4.17%
14 | CCCOC(=O)CSc1nc(N)c(C#N)c(-c2ccco2)c1C#N | 8.7%
15 | Cc1ccc(-n2c(SCC(=O)NCC3CCCO3)nc3c(c2=O)SCC3)cc1 (stereo not given) | 4.19%
16 | COc1ccc(N/N=C(\C=N\O)C(=O)c2ccc(OC)cc2)cc1 | 24.1% (active)
17 | COc1cc(NC(=O)c2cccs2)c(OC)cc1NC(=O)CCC(=O)Nc1cccc2ncccc12 | 16.7%
18 | CCN(CC)Cc1c(O)c(Cl)cc2c3c(c(=O)oc12)CCCC3 | 9.62%
19 | CCOc1cc(C)c(C(C)C)cc1S(=O)(=O)n1ccc(C)n1 | -2.68%
20 | CC(C)CCNC(=O)c1nnc(Cc2ccc(Cl)cc2)o1 | 2.74%
21 | O=C1OC(c2cccs2)=N/C1=C\c1ccc(-c2cccc(Cl)c2)o1 | 24.5% (active)
22 | Cc1cc(C)nc(NC(=O)/C=C/c2ccc3c(c2)OCO3)c1 | 4.5%
23 | Cc1ccc(C(=O)Nc2ccc(Oc3ccc(C(=O)O)c(C(=O)O)c3)cc2)cc1C | 5.36%
24 | COc1ccc(NC(=O)c2ccc(-c3ccccc3Cl)o2)cc1 | 2.03%

Row | SMILES | inhibition
25 | CCOC(=O)CSc1nnc(CNC(=O)c2cccs2)n1CCc1ccccc1 | -4.29%
26 | COc1ccccc1-n1c(C)cc(/C=C2/C(=N)N3C(=NC2=O)SN=C3S(C)(=O)=O)c1C | 17.9%
27 | O=C(COc1ccccc1[N+](=O)[O-])Nc1ccc(Br)cc1 | -3.79%
28 | O=C(Nc1ccccc1[N+](=O)[O-])c1cc2ccccc2nc1Cl | 0.38%
29 | O=C(Nc1ccc(-n2cnnn2)cc1)C1CCCN1C(=O)NC1CCCCC1 (stereo not given) | 3.93%
30 | CCCN1C(=O)/C(=C/c2c(NCCCOCC)nc3c(C)cccn3c2=O)SC1=S | -3.51%
31 | O=C(CSc1nc2ccccc2n1CC(=O)N1CCOCC1)N1CCCC1 | 1.43%
32 | CCCn1nc2cc(C(=O)NC3CCc4ccccc43)ccc2c1OCC (stereo not given) | 4.98%
33 | Cc1ccnc(NS(=O)(=O)c2ccc(NC(=O)c3cncc(Br)c3)cc2)n1 | -0.33%
34 | O=C(Nn1c(-c2ccccc2)nc2ccccc2c1=O)c1ccco1 | 15.6%
35 | COc1ccc(/C=C2\SC(=S)N(N3CCOCC3)C2=O)c(OC)c1 | 1.37%
36 | CCOc1cc(/C=C2\SC(=O)N=C2N)ccc1O | 22%
37 | Cc1cc(NS(=O)(=O)c2ccc(NC(=O)C(C)N3C(=O)c4ccccc4C3=O)cc2)nc(C)n1 (stereo not given) | 2.55%
38 | CC(=O)c1cc(-c2ccccc2)n(CC(=O)NC(C)(C)C)c1C | 5.46%
39 | CCc1nnc(N/N=C/c2c(Cl)cccc2Cl)n1N | 1.62%
40 | CC(C)(C)NC(=O)CSc1nnc(SCC(=O)NC(C)(C)C)s1 | 1.09%
41 | COc1ccc([N+](=O)[O-])cc1NS(=O)(=O)c1cccc(C(=O)O)c1 | 7.17%
42 | CN(C)c1ccc(NC(=O)c2sc(SCC(=O)Nc3nccs3)nc2N)cc1 | 25.2% (active)
43 | O=C(Nn1c(Cc2cccs2)nc2ccccc2c1=O)c1ccc(F)c(F)c1 | 8.58%
44 | Cc1ccc(OCc2nc(-c3ccccn3)n[nH]2)cc1 | -24.5%
45 | COCCN(C(=O)c1csnn1)C(C(=O)NC1CCCCC1)c1sccc1C (stereo not given) | 21.1%
46 | Cc1ccc(OCC(=O)N2CCN(c3nnc(-c4ccc(C)cc4)c4ccccc34)CC2)cc1 | 14.1%
47 | O=C(CSc1nc2ccccc2nc1SCC(=O)N1CCOCC1)N1CCOCC1 | 6.36%
48 | O=C(COC(=O)CCOc1ccccc1)NCc1ccco1 | 12.3%

Row | SMILES | inhibition
49 | CC(=O)Nc1ccc(/C(C)=N/NC(=O)c2ccc(F)cc2)cc1 | 7.12%
50 | CC(NC(=O)COc1ccc(N(C)S(=O)(=O)c2ccccc2)cc1)c1ccccc1 (stereo not given) | 1.27%
51 | O=C(Nc1ccc2c(c1)OCCO2)c1c(F)c(F)c(F)c(F)c1F | 10.6%
52 | CC(C)N(C)C1CCN(C(=O)Nc2ccc(Cl)cc2)CC1 | 3.02%
53 | COc1ccccc1CNC(=O)C1CCCN(S(=O)(=O)c2cnc[nH]2)C1 (stereo not given) | 23.9% (active)
54 | Cc1ccccc1N=CC1=C(O)c2ccccc2C1=O | 4.59%
55 | CN1CCN(Cc2c(O)ccc3c(-c4ccccc4)cc(=O)oc23)CC1 | 20.2%
56 | COc1cc(C2C(C#N)=C(N)Oc3n[nH]c(-c4cccnc4)c32)cc(Br)c1O (stereo not given) | 17.3%
57 | CCNS(=O)(=O)c1ccc(NC(=O)CC(C)c2ccccc2)cc1 (stereo not given) | 1.21%
58 | O=c1oc2cc(O)ccc2c2c1CCCC2 | 10.5%
59 | COc1cccc(/C=C(/C#N)c2ccc(Cl)cc2)c1OCc1cccc(C(=O)O)c1 | 13.3%
60 | O=C(N/N=C/c1ccc([N+](=O)[O-])o1)c1cc2c(ccc3ccccc32)o1 | 5.62%
61 | CCN(CC)S(=O)(=O)c1ccc(-c2nnc(SCC(=O)N3CCOCC3)o2)cc1 | -1.63%
62 | Cn1c(SCC(=O)N2CCOCC2)nnc1-c1ccc(NC(=O)c2ccccc2F)cc1 | 3.9%
63 | C=CCOC(=O)c1cc(-c2ccc(/C=C3\C(=O)NC(=O)C(C#N)=C3C)o2)ccc1Cl | 46.9% (active)
64 | Cc1ccc(C(=O)Nc2ccc3c(c2)CCC3)o1 | 6.8%
65 | O=C(NCc1ccccc1)C1CCCN(S(=O)(=O)c2cccc3nonc23)C1 (stereo not given) | 34.1%
66 | Cc1nn(-c2ccccc2)c(Cl)c1/C=N/Nc1nnc(C)c(=O)[nH]1 | -2.22%
67 | CC(=O)/C(N=Nc1ccc(C(=O)O)cc1)=C(\C)O | 7.52%
68 | Cc1ccc(CN2C(=O)N/C(=C/c3ccc(-c4ccc(C(=O)O)cc4)o3)C2=O)cc1 | 6.65%
69 | O=C(CCN1CCN(C(=O)c2ccco2)CC1)Nc1ccc(F)cc1 | 1.29%
70 | COC(=O)c1cc2sccc2n1CC(=O)N(C)c1ccccc1 | 4.58%
71 | COc1ccc(C2OC(=O)CC2C(=O)NCc2ccc(Cl)cc2)cc1OC (stereo not given) | -0.93%
72 | C/C=C/C(=O)N1CC2(CC(c3cccc(NC(=O)CC(c4ccccc4)c4ccccc4)c3)=NO2)C[C@H]1C(N)=O (stereo not given in full) | 12.4%

Row | SMILES | inhibition
73 | COc1ccc(NC(=O)c2oc3ccccc3c2NC(=O)C(C)(C)C)cc1 | 6.73%
74 | CC1=Nn2c(nc(-c3ccccc3)c2-c2ccccc2)N(CC(N)=O)C(=O)C1 | -0.64%
75 | Cc1cc(C)c2[nH]c(=O)c(C(c3nnnn3C(C)(C)C)N(Cc3ccco3)CC3CCCO3)cc2c1 (stereo not given) | 11.4%
76 | Cc1ccc(CNC(=O)CSc2nc3ccsc3c(=O)n2Cc2ccc(C(=O)O)cc2)cc1 | 33.8%
77 | CCCC(=O)N(Cc1cc2cccc(C)c2[nH]c1=O)c1ccccc1OC | 0.65%
78 | CC(=O)N1CCN(c2ccc([N+](=O)[O-])cc2)CC1 | 3.7%
79 | N=c1c(C(=O)NCc2ccco2)cc2c(=O)n3ccccc3nc2n1CCc1ccccc1 | 9.03%
80 | NC(=O)CSc1nnc(Cc2cccs2)n1C1CCCCC1 | 0.23%
81 | Cc1ccccc1-n1c(SC/C(O)=C(\C#N)c2nc3ccccc3[nH]2)nnc1-c1ccncc1 | 13.8%
82 | COc1ccc(C=O)cc1CSc1nnc(COc2cccc3cccnc23)o1 | 3.48%
83 | CS(=O)(=O)NN1C(=O)c2ccccc2NC12CCCC2 | 6.27%
84 | CC(=O)c1cccc(NC(=O)N2CCCC2C(=O)Nc2cccc(C)c2)c1 (stereo not given) | 1.86%
85 | Cc1sc2nc3c(C(=O)N4CCCC4)cc(C(=O)c4ccccc4O)cn3c(=O)c2c1C | 17.2%
86 | Cn1nc(C(=O)Nc2sc3c(c2C#N)CCCC3)ccc1=O | 4.41%
87 | CC(C)CNC(=O)C(=O)NN=C1CCCCCC1 | 2.51%
88 | Cc1noc(NS(=O)(=O)c2ccc(NC(=O)c3ccc(OC(C)C)cc3)cc2)c1C | 4.64%
89 | Cc1ccc(C(NC(=O)N2CCN(C)CC2)C(Cl)Cl)cc1F (stereo not given) | 0.01%
90 | O=C(N=Nc1c(O)[nH]c2ccccc12)c1cccc(S(=O)(=O)Nc2ccccc2Cl)c1 | 13.3%
91 | COc1ccc(C2c3c(-c4ccccc4)n[nH]c3C(=O)N2c2ccc(C(=O)O)cc2)cc1 (stereo not given) | 5.67%
92 | Cc1cccc(OCCOCCSc2ncccn2)c1 | 11.6%
93 | COc1cccc(C2=NOC(C(=O)NCCCn3ccnc3)C2)c1 (stereo not given) | 2.65%
94 | COc1ccc(-n2c(COc3cccc4cccnc34)nnc2SCC(=O)O)cc1 | -1.59%
95 | N#C/C(=C(/O)c1cccs1)c1nc2ccccc2[nH]1 | 1.8%
